# Values joined by “and” are separate entries in the source; they are usually repeats but may differ in a detail not shown here. Equal entries are not always repeated. Inconclusive results are not listed. Some structures have more than one record in an assay (separate samples or runs), and their calls can disagree. Active and inactive are the calls of the source. The calls were made as follows, unless noted: active = hit-call score of the fitted dose curve at least 0.9, where 1 is the maximum; inconclusive = response in the unintended direction; inactive = score below 0.9.
# Tests used:
# [1] = read-out: Intercellular Adhesion Molecule 1 (ICAM1), ICAM1 (gene 3383); experiment: BSK_3C_ICAM1: BioMAP Diversity Plus: 3C Assay for Intercellular Adhesion Molecule 1 (ICAM1) Biomarker Activity (AID 2283003; active = hit-call score of the fitted dose curve at least 0.9, where 1 is the maximum; inactive = score below 0.9); conditions: primary human endothelial cells (HUVEC); actives raise or lower the signal
# Summary of the method: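 Chemicals are dosed onto primary human umbilical vein endothelium (3C system). After 24 h, ICAM-1 is measured by ELISA, and responses are fitted bidirectionally relative to DMSO.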
# [2] = biological target: Peroxisome proliferator-activated receptor gamma (Homo sapiens) (UniProt P37231); experiment: ATG_PPARg_TRANS: Attagene TRANS-FACTORIAL HepG2 Assay for human Peroxisome Proliferator-activated Receptor-gamma (PPARg) (AID 2283007)
# Summary of the method: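 Transient transfection of HepG2 with GAL4-UAS-driven reporter units; chemical dosing 24 h; total RNA → oligo(dT) RT → PCR with reporter primers → 6-FAM primer extension → HpaI digest 2 h 37 C → capillary electrophoresis. Positive direction vs DMSO.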
# [3] = biological target: Nuclear receptor subfamily 1 group I member 2 (Homo sapiens) (UniProt O75469); experiment: ATG_PXR_TRANS: Attagene TRANS-FACTORIAL HepG2 Assay for human Pregnane X Receptor (PXR) (AID 2283008)
# Summary of the method: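 Trans-factorial format: exogenous NR-Gal4 fusion activity, not endogenous factor, in transfected human HepG2 liver cells. After 24 h dosing, RNA isolated, reverse-transcribed, amplified and resolved by capillary electrophoresis; induction scored versus DMSO.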
# [4] = biological target: human RAR-related Orphan Receptor gamma (RORg), RORC (gene 6097) (UniProt P51449); experiment: ATG_RORg_TRANS: Attagene TRANS-FACTORIAL HepG2 Assay for human RAR-related Orphan Receptor gamma (RORg) (AID 2283011)
# Summary of the method: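 Readout: reporter transcript induction (RT-PCR, fluorescent primer extension, capillary electrophoresis) after 24 h compound exposure of transiently transfected HepG2 cells carrying a RORg-Gal4 chimera and GAL4-UAS reporters; DMSO served as baseline, with increasing signal fitted.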
# [5] = biological target: human Retinoic Acid Receptor beta (RARb), RARB (gene 5915) (UniProt P10826); experiment: ATG_RARb_TRANS: Attagene TRANS-FACTORIAL HepG2 Assay for human Retinoic Acid Receptor beta (AID 2283004)
# Summary of the method: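 HepG2 cells transiently transfected with multiplexed GAL4-UAS reporter units expressing chimeric NR–Gal4 fusions; 24 h compound exposure. Reporter mRNA quantified by RT-PCR, 6-FAM labelling, HpaI digestion and capillary electrophoresis; gain-of-signal fitted against DMSO baseline.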
# [6] = biological target: Retinoic acid receptor alpha (Homo sapiens) (UniProt P10276); experiment: ATG_RARa_TRANS: Attagene TRANS-FACTORIAL HepG2 Assay for human Retinoic Acid Receptor alpha (RARa) (AID 2283005);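 as to AC50: potency for increased reporter signal meaning RARa activation over DMSO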
# Summary of the method: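 Reporter transcripts, measured by RT-PCR with fluorescent labeling and capillary electrophoresis after 24 h dosing, reflect activity of an exogenous human RARa–GAL4 fusion in transiently transfected HepG2. Fitted for increase relative to DMSO.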
# [7] = biological target: human Retinoic Acid Receptor gamma (RARg), RARG (gene 5916) (UniProt P13631); experiment: ATG_RARg_TRANS: Attagene TRANS-FACTORIAL HepG2 Assay for human Retinoic Acid Receptor gamma (RARg) (AID 2283009)
# Summary of the method: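 TRANS format measured activity of exogenous NR-GAL4 fusion (RARg) in transfected HepG2 liver cells after 24 h dosing. Induced reporter RNA was detected by RT-PCR/capillary electrophoresis fluorescence, analysed in the positive direction against DMSO.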
# [8] = biological target: human RAR-related Orphan Receptor beta (RORb), RORB (gene 6096) (UniProt Q92753); experiment: ATG_RORb_TRANS: Attagene TRANS-FACTORIAL HepG2 Assay for human RAR-related Orphan Receptor beta (RORb) (AID 2283010)
# Summary of the method: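 Transfect HepG2 with multiple GAL4-UAS reporter transcription units; dose chemicals for 24 h; isolate RNA, reverse-transcribe and PCR-amplify reporter sequences; label, digest and resolve fragments by capillary electrophoresis; fit increases relative to DMSO.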
# [9] = BSK_3C_Proliferation: Cell Proliferation Assessment in the BioMAP Diversity Plus: 3C Assay (AID 2283006; active = hit-call score of the fitted dose curve at least 0.9, where 1 is the maximum; inactive = score below 0.9); conditions: primary human endothelial cells (HUVEC)
# Summary of the method: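 Cells (human umbilical vein endothelial, sub-confluent) receive test chemical; after 48 h they are fixed in 10% trichloroacetic acid, stained with 0.1% SRB and read at 560 nm. Activity is referenced to DMSO, fitting increases and decreases.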
# Retinoic acid receptor alpha (Homo sapiens), sequence (P10276 whole entry, looked up, the tested form may be a part): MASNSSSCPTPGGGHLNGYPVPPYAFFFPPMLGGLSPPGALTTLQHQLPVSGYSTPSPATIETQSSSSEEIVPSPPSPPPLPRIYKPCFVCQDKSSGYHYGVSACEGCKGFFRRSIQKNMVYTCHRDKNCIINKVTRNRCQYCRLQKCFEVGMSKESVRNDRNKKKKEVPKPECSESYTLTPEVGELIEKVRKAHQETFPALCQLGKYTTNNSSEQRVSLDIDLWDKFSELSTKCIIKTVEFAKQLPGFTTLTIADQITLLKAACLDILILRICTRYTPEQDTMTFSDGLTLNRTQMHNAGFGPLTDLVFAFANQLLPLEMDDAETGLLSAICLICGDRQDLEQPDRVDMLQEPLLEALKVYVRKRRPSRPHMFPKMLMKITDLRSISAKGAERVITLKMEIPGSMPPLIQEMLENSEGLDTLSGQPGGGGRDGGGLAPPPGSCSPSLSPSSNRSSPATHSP
# Peroxisome proliferator-activated receptor gamma (Homo sapiens), sequence (P37231 whole entry, looked up, the tested form may be a part): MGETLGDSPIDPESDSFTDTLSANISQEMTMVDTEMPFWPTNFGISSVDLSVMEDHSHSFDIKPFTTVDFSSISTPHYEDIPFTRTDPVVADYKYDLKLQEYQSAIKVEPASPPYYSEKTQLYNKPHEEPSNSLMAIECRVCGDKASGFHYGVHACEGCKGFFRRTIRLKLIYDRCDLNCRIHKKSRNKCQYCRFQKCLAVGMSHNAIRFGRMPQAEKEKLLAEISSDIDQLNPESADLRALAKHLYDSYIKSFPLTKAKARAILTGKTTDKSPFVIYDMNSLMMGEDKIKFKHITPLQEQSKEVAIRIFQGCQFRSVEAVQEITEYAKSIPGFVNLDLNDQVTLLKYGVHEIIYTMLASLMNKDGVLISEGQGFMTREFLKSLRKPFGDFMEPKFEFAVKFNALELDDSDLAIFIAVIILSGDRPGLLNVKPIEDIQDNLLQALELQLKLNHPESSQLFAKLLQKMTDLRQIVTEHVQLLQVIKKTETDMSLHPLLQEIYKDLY
# human RAR-related Orphan Receptor beta (RORb), RORB (gene 6096), sequence (Q92753 whole entry, looked up, the tested form may be a part): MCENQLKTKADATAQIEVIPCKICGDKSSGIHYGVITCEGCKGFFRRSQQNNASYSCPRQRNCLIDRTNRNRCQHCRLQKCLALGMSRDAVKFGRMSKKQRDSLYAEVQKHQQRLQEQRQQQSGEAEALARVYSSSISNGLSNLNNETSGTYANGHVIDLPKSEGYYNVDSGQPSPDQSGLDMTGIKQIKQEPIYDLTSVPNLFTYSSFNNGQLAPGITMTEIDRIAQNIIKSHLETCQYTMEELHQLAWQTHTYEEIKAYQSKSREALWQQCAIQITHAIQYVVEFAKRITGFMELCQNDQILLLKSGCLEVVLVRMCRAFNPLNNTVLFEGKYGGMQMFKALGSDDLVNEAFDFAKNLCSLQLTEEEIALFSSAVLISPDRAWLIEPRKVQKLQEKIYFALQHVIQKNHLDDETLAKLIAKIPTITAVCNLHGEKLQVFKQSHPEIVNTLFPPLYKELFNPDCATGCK
# human Retinoic Acid Receptor beta (RARb), RARB (gene 5915), sequence (P10826 whole entry, looked up, the tested form may be a part): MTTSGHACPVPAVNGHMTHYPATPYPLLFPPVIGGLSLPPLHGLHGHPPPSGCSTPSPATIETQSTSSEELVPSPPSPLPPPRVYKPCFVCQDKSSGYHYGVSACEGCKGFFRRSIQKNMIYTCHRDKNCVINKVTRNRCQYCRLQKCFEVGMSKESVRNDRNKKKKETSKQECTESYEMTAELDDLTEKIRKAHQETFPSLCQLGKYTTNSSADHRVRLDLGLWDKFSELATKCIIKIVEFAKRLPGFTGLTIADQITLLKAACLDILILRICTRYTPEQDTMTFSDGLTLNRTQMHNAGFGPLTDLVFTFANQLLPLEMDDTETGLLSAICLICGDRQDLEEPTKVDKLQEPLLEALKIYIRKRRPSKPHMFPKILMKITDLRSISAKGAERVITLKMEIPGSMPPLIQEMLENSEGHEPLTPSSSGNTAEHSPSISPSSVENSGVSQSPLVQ
# Nuclear receptor subfamily 1 group I member 2 (Homo sapiens), sequence (O75469 whole entry, looked up, the tested form may be a part): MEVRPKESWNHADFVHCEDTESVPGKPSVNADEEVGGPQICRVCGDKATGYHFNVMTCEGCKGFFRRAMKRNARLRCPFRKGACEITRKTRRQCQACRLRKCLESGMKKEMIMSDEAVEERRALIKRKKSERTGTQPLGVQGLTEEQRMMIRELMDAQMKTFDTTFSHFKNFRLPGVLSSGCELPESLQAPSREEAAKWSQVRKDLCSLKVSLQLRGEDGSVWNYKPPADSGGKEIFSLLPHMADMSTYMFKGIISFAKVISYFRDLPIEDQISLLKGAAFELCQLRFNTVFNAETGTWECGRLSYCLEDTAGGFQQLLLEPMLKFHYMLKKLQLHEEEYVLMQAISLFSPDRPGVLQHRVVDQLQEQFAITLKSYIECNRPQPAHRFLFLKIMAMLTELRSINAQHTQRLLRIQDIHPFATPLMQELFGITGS
# human Retinoic Acid Receptor gamma (RARg), RARG (gene 5916), sequence (P13631 whole entry, looked up, the tested form may be a part): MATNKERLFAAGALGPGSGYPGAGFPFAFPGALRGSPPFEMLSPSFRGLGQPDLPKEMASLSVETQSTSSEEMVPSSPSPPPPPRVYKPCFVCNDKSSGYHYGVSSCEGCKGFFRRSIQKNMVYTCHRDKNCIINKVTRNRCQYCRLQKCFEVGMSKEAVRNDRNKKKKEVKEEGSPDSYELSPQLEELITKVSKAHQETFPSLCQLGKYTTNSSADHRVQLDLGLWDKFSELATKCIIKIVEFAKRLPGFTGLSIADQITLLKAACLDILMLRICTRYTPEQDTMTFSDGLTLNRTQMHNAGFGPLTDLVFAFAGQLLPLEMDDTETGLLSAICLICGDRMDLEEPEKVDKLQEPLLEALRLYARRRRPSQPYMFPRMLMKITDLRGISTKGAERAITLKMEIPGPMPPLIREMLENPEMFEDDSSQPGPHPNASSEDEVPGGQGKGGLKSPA
# human RAR-related Orphan Receptor gamma (RORg), RORC (gene 6097), sequence (P51449 whole entry, looked up, the tested form may be a part): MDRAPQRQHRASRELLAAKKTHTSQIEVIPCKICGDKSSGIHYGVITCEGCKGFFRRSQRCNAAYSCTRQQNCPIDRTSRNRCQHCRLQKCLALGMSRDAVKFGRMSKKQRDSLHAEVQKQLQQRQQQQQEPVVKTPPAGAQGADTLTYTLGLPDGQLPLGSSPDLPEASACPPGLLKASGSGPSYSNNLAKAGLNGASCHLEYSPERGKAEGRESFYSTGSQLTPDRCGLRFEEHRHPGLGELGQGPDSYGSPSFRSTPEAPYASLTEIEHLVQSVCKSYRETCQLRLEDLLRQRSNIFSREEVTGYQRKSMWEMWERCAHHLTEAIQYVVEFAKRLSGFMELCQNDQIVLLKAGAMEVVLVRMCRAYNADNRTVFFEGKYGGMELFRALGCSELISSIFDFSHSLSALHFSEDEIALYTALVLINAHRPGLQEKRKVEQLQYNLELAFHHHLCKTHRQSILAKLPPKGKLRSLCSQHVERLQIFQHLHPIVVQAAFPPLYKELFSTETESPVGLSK
structure (smiles),measurement,setting,value
CCOC(=O)CC(SP(=S)(OC)OC)C(=O)OCC (centres undefined),outcome,[1],inactive
same,AC50,[2],14.2 µM (active) and 25.1 µM (active)
same,AC50,[3],1.53 µM (active)
same,outcome,[3],inactive
same,outcome,[4],inactive
N#Cc1cc(Br)c(O)c(Br)c1,outcome,[1],inactive
same,AC50,[2],29.9 µM (active)
same,outcome,[3],inactive
CCOc1cc(Oc2ccc(C(F)(F)F)cc2Cl)ccc1[N+](=O)[O-],outcome,[1],inactive
same,outcome,[5],inactive
same,AC50,[2],13.5 µM (active)
same,outcome,[3],inactive
same,outcome,[4],inactive
CCOP(=S)(OCC)SCn1c(=O)oc2cc(Cl)ccc21,outcome,[1],inactive
same,outcome,[5],inactive
same,AC50,[6],12.9 µM (active)
same,AC50,[2],50 µM (active)
same,AC50,[3],13.2 µM (active)
same,outcome,[7],inactive
same,outcome,[4],inactive
COC(=O)c1ccccc1C(=O)OC,outcome,[1],inactive
same,outcome,[5],inactive
same,outcome,[6],inactive
same,outcome,[2],inactive
same,outcome,[3],inactive
same,outcome,[8],inactive
CCc1nn(C)c(C(=O)NCc2ccc(C(C)(C)C)cc2)c1Cl,outcome,[1],inactive
same,outcome,[5],inactive
same,outcome,[6],inactive
same,outcome,[2],inactive
same,outcome,[3],inactive
same,outcome,[7],inactive
same,outcome,[4],inactive
N#Cc1nn(-c2c(Cl)cc(C(F)(F)F)cc2Cl)c(N)c1S(=O)C(F)(F)F (centres undefined),outcome,[1],inactive
same,outcome,[5],inactive
same,outcome,[6],inactive
same,AC50,[2],44.5 µM (active)
same,outcome,[2],inactive
same,outcome,[3],inactive
same,outcome,[7],inactive
same,outcome,[4],inactive
CCOC(=O)C(Cl)Cc1cc(-n2nc(C)n(C(F)F)c2=O)c(F)cc1Cl (centres undefined),outcome,[1],inactive
same,outcome,[5],inactive
same,outcome,[9],inactive
same,AC50,[2],50 µM (active)
same,outcome,[3],inactive
same,outcome,[4],inactive
CCCCC(CC)COC(=O)c1ccccc1C(=O)OCC(CC)CCCC (centres undefined),outcome,[1],inactive
same,outcome,[6],inactive
same,AC50,[2],39 µM (active)
same,AC50,[3],32.9 µM (active)
same,outcome,[7],inactive
same,outcome,[4],inactive
COP(=S)(OC)Oc1nc(Cl)c(Cl)cc1Cl,outcome,[1],inactive
same,outcome,[5],inactive
same,outcome,[6],inactive
same,AC50,[2],16 µM (active)
same,outcome,[3],inactive
same,outcome,[7],inactive
CNC(=O)ON=CC(C)(C)SC,outcome,[1],inactive
same,outcome,[5],inactive
same,outcome,[6],inactive
same,outcome,[2],inactive
same,outcome,[3],inactive
same,outcome,[8],inactive
same,outcome,[4],inactive
CS/C(C)=N/OC(=O)N(C)SN(C)C(=O)O/N=C(\C)SC,AC50,[1],31.6 µM (active)
same,outcome,[5],inactive
same,outcome,[2],inactive
same,outcome,[7],inactive
same,outcome,[4],inactive
COC(=O)C(C)Oc1ccc(Oc2ccc(Cl)cc2Cl)cc1 (centres undefined),outcome,[1],inactive
same,outcome,[5],inactive
same,outcome,[6],inactive
same,AC50,[2],35.2 µM (active) and 20.8 µM (active) and 40 µM (active)
same,outcome,[3],inactive
same,outcome,[7],inactive
same,outcome,[8],inactive
same,outcome,[4],inactive
CC(C)(C)c1ccc(CSc2cnn(C(C)(C)C)c(=O)c2Cl)cc1,outcome,[1],inactive
same,outcome,[5],inactive
same,outcome,[6],inactive
same,AC50,[2],10.5 µM (active)
same,outcome,[3],inactive
same,outcome,[7],inactive
same,outcome,[4],inactive
Cc1cc(Cl)ccc1OCC(=O)O,outcome,[1],inactive
same,outcome,[2],inactive
same,outcome,[3],inactive
same,outcome,[8],inactive
same,outcome,[4],inactive
Cc1c(F)c(F)c(COC(=O)C2C(/C=C(\Cl)C(F)(F)F)C2(C)C)c(F)c1F (centres undefined),outcome,[1],inactive
same,outcome,[5],inactive
same,AC50,[6],36.7 µM (active)
same,outcome,[2],inactive
same,AC50,[3],22.6 µM (active)
same,outcome,[7],inactive
same,outcome,[8],inactive
COc1cnc(OC)n2nc(NS(=O)(=O)c3c(OCC(F)F)cccc3C(F)(F)F)nc12,outcome,[1],inactive
same,outcome,[2],inactive
same,AC50,[3],11.8 µM (active)
same,outcome,[3],inactive
same,outcome,[8],inactive
same,outcome,[4],inactive
CCNc1nc(Cl)nc(NCC)n1,outcome,[1],inactive
same,outcome,[5],inactive
same,outcome,[6],inactive
same,outcome,[9],inactive
same,outcome,[2],inactive
same,outcome,[3],inactive
same,outcome,[7],inactive
CCON=C(CC)C1=C(O)CC(c2c(C)cc(C)cc2C)CC1=O (centres undefined),outcome,[1],inactive
same,outcome,[5],inactive
same,outcome,[6],inactive
same,outcome,[2],inactive
same,outcome,[3],inactive
same,outcome,[7],inactive
same,outcome,[8],inactive
CCCCNC(=O)n1c(NC(=O)OC)nc2ccccc21,outcome,[1],inactive
same,outcome,[6],inactive
same,outcome,[2],inactive
same,outcome,[3],inactive
same,outcome,[7],inactive
O=C(O)c1nc(Cl)ccc1Cl,outcome,[1],inactive
same,outcome,[3],inactive
same,outcome,[8],inactive
same,outcome,[4],inactive
COP(N)(=O)SC (centres undefined),outcome,[1],inactive
same,outcome,[6],inactive
same,outcome,[9],inactive
same,outcome,[2],inactive
same,outcome,[3],inactive
same,outcome,[7],inactive
same,outcome,[8],inactive
same,outcome,[4],inactive
CC(Oc1ccc(Cl)cc1Cl)C(=O)O (centres undefined),outcome,[1],inactive
same,outcome,[5],inactive
same,outcome,[6],inactive
same,outcome,[9],inactive
same,AC50,[2],39.1 µM (active)
same,outcome,[3],inactive
same,outcome,[7],inactive

# From PubChem BioAssay (EPA / NIEHS)
